PLC-beta3 inh: PLC-beta3 (human) inhibition, primary screen | actives 0.18% (n = 370,000) | inhibition, % at 12.2 µM | Q01970 | Purified PLC-beta3, fluorogenic substrate, fluorescence; in the data active = inhibition above about 11%
PLCg1 inh: blocks human PLC-gamma1 enzyme activity; purified PLC-gamma1, fluorogenic substrate, fluorescence; inhibition, % at 12.2 µM; actives 0.84% (n = 370,000); AID 720700
GC-A act: GC-A (human) enzyme activation; P16066; HEK293 GC-A cells, cGMP TR-FRET, EC30 ANP; 0% at EC30 ANP, 100% saturating ANP; activation, % at 10 µM; actives 0.14% (n = 370,000); in the data active = activation above about 40%
NPR2 activator: GC-B (human) receptor activation | activation, % at 10 µM | actives 0.11% (n = 370,000) | HEK293-GC-B cells, CNP EC30, cGMP TR-FRET; 0% at EC30 CNP, 100% saturating CNP | AID 1920062;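 active = activation at 10 µM reaching about 35% in either raw or pattern-adjusted values, limit read from the data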
PLCgamma1 ctr: PLC-gamma1 inhibition, counter-screen for PLC-beta3 hits | purified PLC-gamma1, fluorogenic substrate, fluorescence | actives 3.1% (n = 3,300) | shares compounds with PLCg1 inh | inhibition, % at 12.3 µM
PLCb3 confirm: confirmation of human PLC-beta3 inhibitors; shares compounds with PLCg1 inh; purified PLC-beta3, fluorogenic substrate fluorescence; inhibition, % at 12.3 µM; actives 1% (n = 3,300); AID 743261; in the data active = inhibition above about 11%
Large screens that a line does not name were inactive (follow-up assays come after a bar, where shown). Sampled rows, rich in hits. Any-hit rate of the full collection: about 1.2%. Cut-off read from the data, not from the text of the source, unless noted: active = inhibition above about 9.5%; inactive = the rest.

COc1ccc(C)cc1S(=O)(=O)N(CC(=O)N1CCOCC1)c1cc(C)cc(C)c1	PLCg1 inh 10 | PLCgamma1 ctr inactive | PLCb3 confirm inactive
CC(C)(C)C1CCc2c(sc3nc(SCC(=O)O)nc(N)c23)C1 (stereo not drawn)	none
CCN(CC)C(=O)c1[nH]cnc1C(=O)N[C@@H](C)c1ccccc1	none
Cc1ccc2c(c1)NC(=O)C(CC(=O)NCCCN1CCN(c3cc(Cl)ccc3C)CC1)O2 (stereo not drawn)	PLCg1 inh 9.5 | PLCgamma1 ctr inactive | PLCb3 confirm inactive
Cc1ccc2[nH]c(O)c(N=NC(=O)CCc3ccccc3)c2c1Br	PLCg1 inh 9.9 | PLCgamma1 ctr inactive | PLCb3 confirm inactive
CCCOc1ccc(CC(=O)NCCc2ccccc2)cc1OC	PLCg1 inh 11.7 | PLCgamma1 ctr inactive | PLCb3 confirm inactive
O=C(NC(=S)Nc1ccc(S(=O)(=O)Nc2ccccc2)cc1)C1CC1	none
CC(=O)Nc1ccc(NC(=O)C2CCCN(C(=O)c3ccc(Cl)cc3)C2)cc1 (stereo not drawn)	PLCg1 inh 12 | PLCgamma1 ctr inactive | PLCb3 confirm inactive
O=C(O)c1ccc(N=Nc2c(O)[nH]c3ccc(Br)cc23)cc1	none
CCOC(=O)[C@@H]1[C@H]2COc3cc(OC)ccc3[C@H]2N2C(=O)N(c3ccc(C(F)(F)F)cc3)C(=O)[C@]12C	none
CCCCCn1c(C(C)NC(=O)CCC)nc2ccccc21 (stereo not drawn)	PLC-beta3 inh 14 | PLCgamma1 ctr inactive | PLCb3 confirm inactive
O=C(COc1ccc(Br)cc1Cl)NC1CCCCC1	none
O=C(NCC1CCCO1)c1cnn2c1NC(c1ccccc1)CC2C(F)(F)F (stereo not drawn)	PLCg1 inh 12 | PLCgamma1 ctr inactive | PLCb3 confirm inactive
CSc1nnc(-c2nnc(SC)n2-c2ccccc2)n1-c1ccccc1	none
COc1ccc2c(c1)OC(O)(C(F)F)CC2=O (stereo not drawn)	PLCg1 inh 11.9 | PLCgamma1 ctr inactive | PLCb3 confirm inactive
CCOc1ccc(N2C(=O)C3Sc4[nH]c(=O)sc4C(/C=C/c4ccccc4)C3C2=O)cc1 (stereo not drawn)	none
COc1cc(OC)cc(C(=O)NCC(=O)NCCN2C(=O)S/C(=C\c3ccc4c(c3)OCO4)C2=O)c1	none
CCC1CCc2c(sc(NC(=O)CSc3nc(-c4ccco4)cc(C(F)(F)F)n3)c2C#N)C1 (stereo not drawn)	none
CC(C(=O)N=Nc1c(O)[nH]c2ccccc12)n1cnc2ccccc2c1=O (stereo not drawn)	PLC-beta3 inh 16, PLCg1 inh 10 | PLCgamma1 ctr inactive | PLCb3 confirm inactive
CC(C)CCNC(=O)CN(Cc1ccccc1Cl)C(=O)CCC(=O)Nc1ccccn1	none
Cc1nc2cc(C(F)(F)F)ccc2n1C	none
Cc1noc(C)c1C(=O)N1CCCC(Nc2ccc(C(C)C)cc2)C1 (stereo not drawn)	none
O=C(OC1CCOC1=O)c1ccc(CO)cc1 (stereo not drawn)	none
CN(C)c1ccc(-c2ccc3c(=O)c4ccccc4n(C)c3c2)cn1	none
O=S(=O)(Nc1nc2ccccc2s1)c1cc(F)ccc1F	PLCg1 inh 9.5 | PLCgamma1 ctr inactive | PLCb3 confirm inactive
O=C(CSc1ccc2nnc(CCNC(=O)c3ccc(F)cc3)n2n1)NCc1ccco1	PLCg1 inh 14 | PLCgamma1 ctr inactive | PLCb3 confirm inactive
O=C(/C=C/c1ccco1)NC(=S)Nc1cccc(C(=O)O)c1	PLCg1 inh 19 | PLCgamma1 ctr 19 | PLCb3 confirm inactive
C=CCSC1=N/C(=C\c2cc(OCC)c(OC(C)=O)c([N+](=O)[O-])c2)C(=O)S1	PLCg1 inh 12.4 | PLCgamma1 ctr inactive | PLCb3 confirm inactive
CCOC(=O)Cc1csc(SCC(=O)Nc2cccc(Cl)c2)n1	PLCg1 inh 14 | PLCgamma1 ctr inactive | PLCb3 confirm inactive
COc1ccc(CCNC(=O)Cc2ccccc2)cc1OC	none
CCNc1c(NS(=O)(=O)c2ccc(OC)c(Cl)c2)c(=O)oc2ccccc12	none
CC(O)Cc1cn(CC(=O)N2CCN(C(=O)OC(C)(C)C)CC2)nn1 (stereo not drawn)	PLCg1 inh 13 | PLCgamma1 ctr inactive | PLCb3 confirm inactive
CCCNC(=O)C[C@H]1CC[C@H]2[C@@H](COc3ccc(NC(=O)c4cncs4)cc3C(=O)N2C)O1	PLC-beta3 inh 11, PLCg1 inh 12 | PLCgamma1 ctr 16 | PLCb3 confirm 18
COC(=O)C(C)(C)c1cccnc1C#N	PLCg1 inh 76 | PLCgamma1 ctr 77 | PLCb3 confirm inactive
O=C(Nc1nc(-c2ccc(F)cc2)cs1)C1CCCO1 (stereo not drawn)	PLCg1 inh 12 | PLCgamma1 ctr inactive | PLCb3 confirm inactive
O=C(COC(=O)/C=C/c1ccccc1[N+](=O)[O-])Nc1ccc(OC(F)F)cc1	PLCg1 inh 11 | PLCgamma1 ctr inactive | PLCb3 confirm inactive
CCn1c(=O)n(CC)c2cc(S(N)(=O)=O)ccc21	none
c1ccc(CSc2nnc3ccc(-c4cccs4)nn23)nc1	none
CN1CCN(c2oc(COc3ccc(-c4ccccc4)cc3)nc2C#N)CC1	PLCg1 inh 10.9 | PLCgamma1 ctr inactive | PLCb3 confirm inactive
COc1cccc(C(c2c(C)[nH]n(-c3ccccc3)c2=O)c2c(C)[nH]n(-c3ccccc3)c2=O)c1OC	PLCg1 inh 18 | PLCgamma1 ctr inactive | PLCb3 confirm inactive
O=C(O)c1ccccc1NN=C1CCCCC1	none
Clc1ccc(SCCCCN2CCOCC2)cc1	PLCg1 inh 14 | PLCgamma1 ctr inactive | PLCb3 confirm inactive
CN(CCC1CCOCC1)C(=O)C1CCC(=O)N(CCc2ccccc2)C1 (stereo not drawn)	PLCg1 inh 9.7 | PLCgamma1 ctr inactive | PLCb3 confirm inactive
CCC(=O)N/N=C(\C)CC(=O)Nc1ccc(Cl)cc1	none
COc1ccc(CCN=C(N)NS(=O)(=O)c2ccccc2)cc1OC	none
COC(=O)C1CN(Cc2ccc(OC)cc2)CCS(=O)(=O)N1Cc1ccc(C)cc1 (stereo not drawn)	none
O=C(Nc1ccc(Br)cc1)C1CCCN(S(=O)(=O)c2cccnc2)C1 (stereo not drawn)	PLC-beta3 inh 11.2 | PLCgamma1 ctr inactive | PLCb3 confirm inactive
Cc1cccc(NC(=O)Cc2ccc(NC3=NC4CS(=O)(=O)CC4S3)cc2)c1 (stereo not drawn)	PLCg1 inh 9.7 | PLCgamma1 ctr inactive | PLCb3 confirm inactive
CCOC(=O)c1ccc(NC(=O)c2nc[nH]c2C(=O)N2CCN(C(=O)OC(C)(C)C)CC2)cc1	none
CCc1cccc(-n2c(C)cc(O)cc2=O)c1	none
O=C(NCCN1CCCc2ccccc21)C1CCC(=O)N(CCc2ccccc2)C1 (stereo not drawn)	none
O=C(O)c1nc(-c2ccccc2)n(-c2ccccc2)n1	none
FC(F)(F)C1=Nc2cccc3cccc(c23)N1	PLCg1 inh 13 | PLCgamma1 ctr 12 | PLCb3 confirm inactive
O=Cc1cc(N=Nc2cccc(C(=O)O)c2)ccc1O	PLCg1 inh 14 | PLCgamma1 ctr 29 | PLCb3 confirm inactive
